Experimental findings from PubChem BioAssay (NCI) are described below.

This is part of a sample that, as a whole, favours compounds with a hit. Of some 79,000 tested, about 15% had one in any assay. Unmarked numbers belong to inactive results. The source made the active and inactive calls. Rule as the data show it: active = growth inhibition above about 70%; inactive = the rest.

The nature of experiment [1]: NCI Yeast Anticancer Drug Screen. Data for the rad50 strain (AID 155).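 Also: 0% = growth of vehicle-only cultures of the same strain.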 Particulars: S. cerevisiae rad50 strain growth inhibition, hits give high values. An outline of the steps: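 Growth of the mutant yeast was measured after compound exposure and referenced to vehicle-treated cultures.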
Experiment [2] can be described thus: NCI Yeast Anticancer Drug Screen. Data for the mec2-1 strain (AID 157). Particulars: S. cerevisiae mec2-1 strain, hits give high values. An outline of the steps: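 Yeast mec2-1 mutant treated with compound. Readout: growth inhibition vs vehicle controls.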
A short description of experiment [3]: NCI Yeast Anticancer Drug Screen. Data for the sgs1 mgt1 strain (AID 161).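 Also: 0% = growth of cultures given vehicle only.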 Particulars: S. cerevisiae sgs1 mgt1 strain, hits give high values. The essentials: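 Mutant yeast exposed to compound; growth scored against vehicle-only wells.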
The nature of experiment [4]: NCI Yeast Anticancer Drug Screen. Data for the cln2 rad14 strain (AID 165).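 Also: 0% = growth equal to vehicle treated cultures.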 Particulars: S. cerevisiae cln2 rad14 strain, hits give high values. An outline of the steps:
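cln2 rad14 yeast strain; compound exposure; growth inhibition read vs vehicle controls.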

The nature of experiment [5]: NCI Yeast Anticancer Drug Screen. Data for the bub3 strain (AID 167). Conditions: S. cerevisiae bub3 mutant strain, hits give high values. An outline of the steps: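 Whole-cell yeast assay. The mutant strain was incubated with compounds, and growth inhibition was determined by comparison with vehicle-treated cells.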
Experiment [6] in a line: NCI Yeast Anticancer Drug Screen. Data for the mlh1 rad18 strain (AID 175). Particulars: S. cerevisiae mlh1 rad18 strain growth inhibition, hits give high values. An outline of the steps:
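Yeast w/ defined DNA-repair lesions; compound exposure; growth vs vehicle controls → % inhibition.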

[7] abbreviates: at 5.0 µM (retest, dose inferred, filed as 0.5).
The mark [8] stands for this setting: at 50.0 µM (retest, dose inferred, filed as 5.0).

For the compound `O=C=Nc1ccccc1-c1ccc([N+](=O)[O-])cc1Cl`, the growth inhibition in experiment [1] (setting [7]) was -1%; in experiment [1] (setting [8]), 20%; in experiment [1] (at 50.0 µM) it was 73.2% (active); in experiment [2] (setting [7]), 32%; in experiment [2] (setting [8]) it was 62%; in experiment [2] (at 50.0 µM), 37.6%. Moreover, the growth inhibition in experiment [3] (setting [7]) is 8%; in experiment [3] (setting [8]), 44%; in experiment [3] (at 50.0 µM) it was 21.9%; in experiment [4] (setting [7]) it was -5%; in experiment [4] (setting [8]) it was -2%; in experiment [4] (at 50.0 µM), 68.8%. The growth inhibition in experiment [5] (setting [7]) is 36%; in experiment [5] (setting [8]), 42%; in experiment [5] (at 50.0 µM), 83.7% (active); in experiment [6] (setting [7]), 40%; in experiment [6] (setting [8]), 62%; in experiment [6] (at 50.0 µM), 84.2% (active).

For the compound `CN(C)C(=S)/N=c1\ss/c(=N/C(=S)N(C)C)n1-c1ccc([N+](=O)[O-])cc1`, the growth inhibition in experiment [1] (setting [7]) was 6%; in experiment [1] (setting [8]), 32%; in experiment [1] (at 50.0 µM) it was 97.8% (active); in experiment [2] (setting [7]) it was 18%; in experiment [2] (setting [8]), 41%; in experiment [2] (at 50.0 µM), 93.3% (active). For the same compound, the growth inhibition in experiment [3] (setting [7]) was 1%; in experiment [3] (setting [8]), 33%; in experiment [3] (at 50.0 µM), 97.8% (active); in experiment [4] (setting [7]), -7%; in experiment [4] (setting [8]), -2%; in experiment [4] (at 50.0 µM), 91.3% (active). Besides, the growth inhibition was 5% in experiment [5] (setting [7]); 4% in experiment [5] (setting [8]); 98.8% (active) in experiment [5] (at 50.0 µM); 4% in experiment [6] (setting [7]); 30% in experiment [6] (setting [8]); 98.2% (active) in experiment [6] (at 50.0 µM).

In the case of `COc1ccc(NC(=O)CCC(=O)CC(=O)c2ccncc2)cc1`, the growth inhibition is -9% in experiment [1] (setting [7]); 3% in experiment [1] (setting [8]); 3.5% in experiment [1] (at 50.0 µM); 4% in experiment [2] (setting [7]); -2% in experiment [2] (setting [8]); -8.65% in experiment [2] (at 50.0 µM). Moreover, the growth inhibition in experiment [3] (setting [7]) is 2%; in experiment [3] (setting [8]), -9%; in experiment [3] (at 50.0 µM), -6.25%; in experiment [4] (setting [7]) it was -5%; in experiment [4] (setting [8]), 2%; in experiment [4] (at 50.0 µM) it was 41.2%. In addition, the growth inhibition is -2% in experiment [5] (setting [7]); 1% in experiment [5] (setting [8]); 3.25% in experiment [5] (at 50.0 µM); -1% in experiment [6] (setting [7]); -5% in experiment [6] (setting [8]); -14.6% in experiment [6] (at 50.0 µM).

As to `N#CSCc1c(Cl)cccc1Cl`, the growth inhibition in experiment [1] (setting [7]) was 57%; in experiment [1] (setting [8]) it was 59%; in experiment [1] (at 50.0 µM), 81.7% (active); in experiment [2] (setting [7]) it was 40%; in experiment [2] (setting [8]) it was 48%; in experiment [2] (at 50.0 µM), 75.8% (active). Also, the growth inhibition in experiment [3] (setting [7]) is 18%; in experiment [3] (setting [8]) it was 92% (active); in experiment [3] (at 50.0 µM) it was 82.7% (active); in experiment [4] (setting [7]), 68%; in experiment [4] (setting [8]) it was 94% (active); in experiment [4] (at 50.0 µM), 64.5%. In addition, the growth inhibition in experiment [5] (setting [7]) is 64%; in experiment [5] (setting [8]), 95% (active); in experiment [5] (at 50.0 µM), 79.1% (active); in experiment [6] (setting [7]), 30%; in experiment [6] (setting [8]), 48%; in experiment [6] (at 50.0 µM), 79.8% (active).

Regarding `NS(=O)(=O)c1ccc(NC(=S)/N=C\C(C(=O)c2ccccc2)=C(\O)c2ccccc2)cc1`, the growth inhibition in experiment [1] (setting [7]) is 7%; in experiment [1] (setting [8]) it was 12%; in experiment [1] (at 50.0 µM), 6.9%; in experiment [2] (setting [7]), -2%; in experiment [2] (setting [8]), -15%; in experiment [2] (at 50.0 µM), 1.7%. Also, the growth inhibition is 0% in experiment [3] (setting [7]); -5% in experiment [3] (setting [8]); 9.8% in experiment [3] (at 50.0 µM); -19% in experiment [4] (setting [7]); -18% in experiment [4] (setting [8]); 41.5% in experiment [4] (at 50.0 µM). Also, the growth inhibition in experiment [5] (setting [7]) is 3%; in experiment [5] (setting [8]), 8%; in experiment [5] (at 50.0 µM), 8.15%; in experiment [6] (setting [7]) it was 10%; in experiment [6] (setting [8]), -7%; in experiment [6] (at 50.0 µM), 2.15%.

Take `CCOC1=C(NC(C)=O)C(=O)c2ccccc2C1=O`: the growth inhibition was 5% in experiment [1] (setting [7]); 97% (active) in experiment [1] (setting [8]); 99% (active) in experiment [1] (at 50.0 µM); -7% in experiment [2] (setting [7]); 97% (active) in experiment [2] (setting [8]); 85.9% (active) in experiment [2] (at 50.0 µM). The growth inhibition in experiment [3] (setting [7]) is -2%; in experiment [3] (setting [8]), 98% (active); in experiment [3] (at 50.0 µM) it was 97.3% (active); in experiment [4] (setting [7]) it was 60%; in experiment [4] (setting [8]), 97% (active); in experiment [4] (at 50.0 µM), 83.3% (active). For the same compound, the growth inhibition in experiment [5] (setting [7]) is 8%; in experiment [5] (setting [8]), 97% (active); in experiment [5] (at 50.0 µM) it was 94.7% (active); in experiment [6] (setting [7]), 2%; in experiment [6] (setting [8]) it was 98% (active); in experiment [6] (at 50.0 µM) it was 97.7% (active).

Turning to `CCCCCCCCCCCCCCNCc1ccccc1`, the growth inhibition in experiment [1] (setting [7]) is 99% (active); in experiment [1] (setting [8]) it was 97% (active); in experiment [1] (at 50.0 µM) it was 98.8% (active); in experiment [2] (setting [7]), 99% (active); in experiment [2] (setting [8]), 98% (active); in experiment [2] (at 50.0 µM), 98.5% (active). The growth inhibition is 99% (active) in experiment [3] (setting [7]); 97% (active) in experiment [3] (setting [8]); 98.2% (active) in experiment [3] (at 50.0 µM); 99% (active) in experiment [4] (setting [7]); 97% (active) in experiment [4] (setting [8]); 97.5% (active) in experiment [4] (at 50.0 µM). The growth inhibition is 99% (active) in experiment [5] (setting [7]); 97% (active) in experiment [5] (setting [8]); 98.6% (active) in experiment [5] (at 50.0 µM); 99% (active) in experiment [6] (setting [7]); 97% (active) in experiment [6] (setting [8]); 97.5% (active) in experiment [6] (at 50.0 µM).

Take `COC(=O)C12CCC(=O)C(C)=C1CCC(OC)(OC)C2` (stereo not given): the growth inhibition was -5% in experiment [1] (setting [7]); 4% in experiment [1] (setting [8]); 95.2% (active) in experiment [1] (at 50.0 µM); -10% in experiment [2] (setting [7]); 6% in experiment [2] (setting [8]); 16.9% in experiment [2] (at 50.0 µM). Moreover, the growth inhibition is 7% in experiment [3] (setting [7]); 17% in experiment [3] (setting [8]); 66.5% in experiment [3] (at 50.0 µM); -2% in experiment [4] (setting [7]); -7% in experiment [4] (setting [8]); -1% in experiment [4] (at 50.0 µM). The growth inhibition in experiment [5] (setting [7]) is -2%; in experiment [5] (setting [8]) it was -3%; in experiment [5] (at 50.0 µM) it was 61.8%; in experiment [6] (setting [7]), 10%; in experiment [6] (setting [8]), 11%; in experiment [6] (at 50.0 µM), 82.3% (active).

On to `Nc1c(O)c(Cl)cc(Cl)c1Cl`, for which the growth inhibition in experiment [1] (setting [7]) is 4%; in experiment [1] (setting [8]), 94% (active); in experiment [1] (at 50.0 µM), 96.2% (active); in experiment [2] (setting [7]), -4%; in experiment [2] (setting [8]) it was 95% (active); in experiment [2] (at 50.0 µM), 98.9% (active). Besides, the growth inhibition in experiment [3] (setting [7]) is 1%; in experiment [3] (setting [8]), 80% (active); in experiment [3] (at 50.0 µM) it was 96.6% (active); in experiment [4] (setting [7]), -3%; in experiment [4] (setting [8]), 70% (active); in experiment [4] (at 50.0 µM), 74.6% (active). The growth inhibition in experiment [5] (setting [7]) was 5%; in experiment [5] (setting [8]), 96% (active); in experiment [5] (at 50.0 µM), 98.4% (active); in experiment [6] (setting [7]), -1%; in experiment [6] (setting [8]) it was 93% (active); in experiment [6] (at 50.0 µM), 99% (active).

In the case of `Cn1c(-c2ccc(/C=N/NC(N)=NCCCCCCN=C(N)N/N=C/c3ccc(-c4c[n+]5ccccc5n4C)cc3)cc2)c[n+]2ccccc12`, the growth inhibition was 97% (active) in experiment [1] (setting [7]); 98% (active) in experiment [1] (setting [8]); 98.2% (active) in experiment [1] (at 50.0 µM); 97% (active) in experiment [2] (setting [7]); 98% (active) in experiment [2] (setting [8]); 96.8% (active) in experiment [2] (at 50.0 µM). Further, the growth inhibition in experiment [3] (setting [7]) was 97% (active); in experiment [3] (setting [8]), 98% (active); in experiment [3] (at 50.0 µM) it was 97.2% (active); in experiment [4] (setting [7]), 95% (active); in experiment [4] (setting [8]), 98% (active); in experiment [4] (at 50.0 µM) it was 89.3% (active). For the same compound, the growth inhibition in experiment [5] (setting [7]) is 97% (active); in experiment [5] (setting [8]), 99% (active); in experiment [5] (at 50.0 µM), 97.3% (active); in experiment [6] (setting [7]) it was 97% (active); in experiment [6] (setting [8]), 98% (active); in experiment [6] (at 50.0 µM), 97.7% (active).
